One test deals with Albumin (Bos taurus) (UniProt P02769). Description: compounds binding labelled BSA control protein – biochemical, small-molecule microarray, Alexa647 label, 635/667 nm fluorescence, artefact control for SMM control protein annotation, profiling panel (AID 1118).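 Note: score merges 667 nm emission intensity and signal-to-noise per printed compound spot.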 To be noted: BSA-A647 binding, fluorescence 635 nm, higher = more signal.
Test [1] is described as follows: probe aXIP binding to arrayed compounds – biochemical, NeuroSMM set, 635/667 nm fluorescence, primary screen (AID 1119).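 Note: probe is the protein aXip251-270 applied at 1 µg/mL to compound-printed slides; binding of probe to printed compounds measured as 667 nm fluorescence plus signal to noise.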 As to conditions: small-molecule microarray, higher = more signal, called active from +8 up or from −8 down.
A short description of test [2]: probe aNOTCH3 binding on compound microarray – biochemical, small-molecule microarray, 635/667 nm fluorescence, primary screen (AID 1120).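 Note: probe is a biotin-tagged antibody raised against NOTCH3 rather than NOTCH3 protein; score merges spot fluorescence near 667 nm with spot signal to noise.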 To be noted: higher = more signal.
Test [3] is described as follows: probe aNOTCH2 binding on compound microarray – biochemical, small-molecule microarray, 635/667 nm fluorescence, primary screen (AID 1121).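 Note: score merges feature fluorescence read at 667 nm with its signal to noise.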 As to conditions: higher = more signal.
The target of test [4] is Carbonic anhydrase 2 (Homo sapiens) (UniProt P00918). The test is described as follows: compounds binding carbonic anhydrase 2 – biochemical, small-molecule microarray, Alexa647-labelled CAII, profiling panel (AID 1122). To be noted: CAII-A647 binding fluorescence, higher = more signal.
The nature of test [5]: COS7 lysate on small-molecule microarray, probe aHis, 635 nm (AID 1123).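 Note: z-score combines 667nm fluorescence intensity with signal-to-noise per printed compound spot.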 As to conditions: COS7 cell lysate, fluorescence, higher = more signal.
Test [6] is described as follows: probe aLAP1 signal on lysate-treated microarray – cell lysate, small-molecule microarray, COS7 lysate, primary screen (AID 1124).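 Note: lysate comes from COS7 cells expressing LAP1 and is applied at 0.3 µg/mL; score merges spot fluorescence near 667 nm with signal-to-noise over triplicate slides.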 As to conditions: probe aLAP1, fluorescence, higher = more signal.
A further test concerns Sam68 (KHDRBS1). Description: compounds binding KHDRBS1 protein – biochemical, small-molecule microarray, 635 nm fluorescence, primary screen (AID 1125).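 Note: score merges 667 nm channel intensity with signal to noise over triplicate slides.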 As to conditions: higher = more signal.
In test [7] the test system is Chordin-like protein 2 (CHRDL2). The test is described as follows: compounds binding chordin-like 2 – biochemical, small-molecule microarray, 635 nm fluorescence, primary screen (AID 1126).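 Note: printed compound slides probed with Chrdl2 protein at 4 µg/mL for 1 h at 4 C; score merges 667 nm emission intensity with signal to noise over three replicate slides.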 As to conditions: fluorescence 635 nm, higher = more signal.
Test [8] concerns the target Concanavalin-A (Canavalia ensiformis) (UniProt P02866). The test is described as follows: compounds binding concanavalin A lectin – biochemical, small-molecule microarray, Alexa647 label, 635 nm, artefact control for SMM control protein annotation, primary screen (AID 1127).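 Note: z combines 667 nm emission intensity with signal-to-noise across three replicate slides.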 As to conditions: ConA-A647 binding fluorescence, higher = more signal.
Test [9] can be described thus: compounds binding Alexa647 anti-His antibody – biochemical, small-molecule microarray, 635 nm fluorescence, artefact control for SMM control protein annotation, primary screen (AID 1128).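 Note: score merges feature fluorescence with signal-to-noise for each printed compound spot.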 To be noted: higher = more signal.
Test [10] concerns Human papillomavirus type 1a E7 protein (residues 1-88). The test is described as follows: HPV1a E7 small-molecule binders, primary screen, biochemical, small-molecule microarray, residues 1-88, 635 nm (AID 1129). To be noted: small-molecule microarray binding, fluorescence 635 nm; higher = more signal.
Test [11] concerns the target Focal adhesion kinase 1 (Homo sapiens) (UniProt Q05397). The test is described as follows: PTK2 protein binding on printed compound slides – biochemical, small-molecule microarray, 635/667 nm fluorescence, BSA, DTT, primary screen (AID 1130).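 Note: composite of spot emission at 667 nm and signal to noise over triplicate slides.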 To be noted: 635 nm fluorescence, higher = more signal.
The subject of test [12] is Fibrinogen (Alexa647-labelled). Description: Alexa647-fibrinogen binding to printed small molecules – biochemical, small-molecule microarray, 635/667 nm fluorescence, artefact control for SMM control-protein annotation, profiling panel (AID 1131).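 Note: z-score merges 667 nm fluorescence with per-spot signal-to-noise over triplicate slides.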 As to conditions: fibrinogen-A647 binding fluorescence, higher = more signal.
In test [13] the target is Follistatin (Homo sapiens) (UniProt P19883). The test is described as follows: FST protein binding to printed compounds – biochemical, small-molecule microarray, 635/667 nm fluorescence, primary screen (AID 1132). As to conditions: 635 nm fluorescence, higher = more signal.
For test [14], the target named is Fibroblast growth factor 2 (Homo sapiens) (UniProt P09038). Description: basic fibroblast growth factor binding to printed compounds – biochemical, small-molecule microarray, 635/667 nm fluorescence, primary screen (AID 1133). As to conditions: FGF2, fluorescence 635/667, higher = more signal.
Test [15] can be described thus: JC-1 mitochondrial potential readout, lung cancer cells – cell-based, A549, JC-1 fluorescence, basal, 24 h, 100 nL, profiling panel (AID 1138).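 Note: A549 lung adenocarcinoma cells under basal conditions with no added stimulus; test concentration not given here.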 To be noted: higher = more signal.
The test system of the next test is Lefty1. The test is described as follows: Lefty1 protein binding to printed compounds – biochemical, small-molecule microarray, 635/667 nm fluorescence, primary screen (AID 1139). As to conditions: fluorescence 635/667, higher = more signal.
The subject of test [16] is wheat germ agglutinin (Triticum aestivum), Alexa647-labelled. The test is described as follows: Alexa647-WGA lectin binding to printed small molecules – biochemical, small-molecule microarray, 635/667 nm fluorescence, artefact control for SMM control-protein annotation, profiling panel (AID 1140).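 Note: score merges 667 nm feature emission with signal to noise over triplicate slides.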 As to conditions: WGA-A647 binding, 635 nm fluorescence, higher = more signal.

In test [17] the target is Luciferin 4-monooxygenase (Photinus pyralis) (UniProt P08659). The test is described as follows: inhibition of purified Photinus pyralis luciferase – biochemical, luminescence, purified enzyme, 2006 set, primary screen (AID 1141).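 Note: cell-free assay with purified firefly luciferase at 100 ng per well in PBS; test concentration not given here.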 As to conditions: purified firefly luciferase, SteadyGlo luminescence, 30 min; higher = more signal, called active from +8 up or from −8 down.

Active and inactive are the calls of the source.

Albumin (Bos taurus), sequence (P02769 whole entry, looked up): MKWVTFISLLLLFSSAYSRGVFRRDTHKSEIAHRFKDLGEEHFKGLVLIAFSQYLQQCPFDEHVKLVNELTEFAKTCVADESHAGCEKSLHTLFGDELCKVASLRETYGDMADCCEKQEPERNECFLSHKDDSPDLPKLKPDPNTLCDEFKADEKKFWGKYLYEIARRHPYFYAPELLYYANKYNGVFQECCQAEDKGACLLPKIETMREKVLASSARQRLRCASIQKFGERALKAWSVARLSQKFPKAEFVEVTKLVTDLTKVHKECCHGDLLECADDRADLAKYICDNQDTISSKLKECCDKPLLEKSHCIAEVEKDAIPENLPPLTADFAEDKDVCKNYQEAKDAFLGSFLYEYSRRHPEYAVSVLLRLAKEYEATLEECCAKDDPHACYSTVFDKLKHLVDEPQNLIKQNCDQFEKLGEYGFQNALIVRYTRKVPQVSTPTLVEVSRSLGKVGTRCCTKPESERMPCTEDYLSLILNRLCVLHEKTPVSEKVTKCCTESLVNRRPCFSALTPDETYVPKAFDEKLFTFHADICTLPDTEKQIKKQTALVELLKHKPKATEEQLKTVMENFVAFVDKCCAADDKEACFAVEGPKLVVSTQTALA
Luciferin 4-monooxygenase (Photinus pyralis), sequence (P08659 whole entry, looked up): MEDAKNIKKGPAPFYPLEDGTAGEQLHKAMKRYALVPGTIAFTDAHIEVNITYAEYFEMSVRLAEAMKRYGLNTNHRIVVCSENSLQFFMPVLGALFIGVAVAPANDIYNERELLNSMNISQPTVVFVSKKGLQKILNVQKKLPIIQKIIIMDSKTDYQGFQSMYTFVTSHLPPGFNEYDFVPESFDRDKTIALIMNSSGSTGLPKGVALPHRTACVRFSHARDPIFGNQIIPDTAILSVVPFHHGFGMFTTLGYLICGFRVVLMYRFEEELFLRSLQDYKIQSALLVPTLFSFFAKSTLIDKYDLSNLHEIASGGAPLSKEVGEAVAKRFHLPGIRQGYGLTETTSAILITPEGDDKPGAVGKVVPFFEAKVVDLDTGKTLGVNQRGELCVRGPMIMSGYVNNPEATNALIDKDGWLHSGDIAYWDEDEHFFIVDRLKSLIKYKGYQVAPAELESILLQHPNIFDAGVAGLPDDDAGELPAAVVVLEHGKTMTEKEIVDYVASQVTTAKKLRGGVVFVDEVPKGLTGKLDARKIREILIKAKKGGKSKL
Focal adhesion kinase 1 (Homo sapiens), sequence (Q05397 whole entry, looked up): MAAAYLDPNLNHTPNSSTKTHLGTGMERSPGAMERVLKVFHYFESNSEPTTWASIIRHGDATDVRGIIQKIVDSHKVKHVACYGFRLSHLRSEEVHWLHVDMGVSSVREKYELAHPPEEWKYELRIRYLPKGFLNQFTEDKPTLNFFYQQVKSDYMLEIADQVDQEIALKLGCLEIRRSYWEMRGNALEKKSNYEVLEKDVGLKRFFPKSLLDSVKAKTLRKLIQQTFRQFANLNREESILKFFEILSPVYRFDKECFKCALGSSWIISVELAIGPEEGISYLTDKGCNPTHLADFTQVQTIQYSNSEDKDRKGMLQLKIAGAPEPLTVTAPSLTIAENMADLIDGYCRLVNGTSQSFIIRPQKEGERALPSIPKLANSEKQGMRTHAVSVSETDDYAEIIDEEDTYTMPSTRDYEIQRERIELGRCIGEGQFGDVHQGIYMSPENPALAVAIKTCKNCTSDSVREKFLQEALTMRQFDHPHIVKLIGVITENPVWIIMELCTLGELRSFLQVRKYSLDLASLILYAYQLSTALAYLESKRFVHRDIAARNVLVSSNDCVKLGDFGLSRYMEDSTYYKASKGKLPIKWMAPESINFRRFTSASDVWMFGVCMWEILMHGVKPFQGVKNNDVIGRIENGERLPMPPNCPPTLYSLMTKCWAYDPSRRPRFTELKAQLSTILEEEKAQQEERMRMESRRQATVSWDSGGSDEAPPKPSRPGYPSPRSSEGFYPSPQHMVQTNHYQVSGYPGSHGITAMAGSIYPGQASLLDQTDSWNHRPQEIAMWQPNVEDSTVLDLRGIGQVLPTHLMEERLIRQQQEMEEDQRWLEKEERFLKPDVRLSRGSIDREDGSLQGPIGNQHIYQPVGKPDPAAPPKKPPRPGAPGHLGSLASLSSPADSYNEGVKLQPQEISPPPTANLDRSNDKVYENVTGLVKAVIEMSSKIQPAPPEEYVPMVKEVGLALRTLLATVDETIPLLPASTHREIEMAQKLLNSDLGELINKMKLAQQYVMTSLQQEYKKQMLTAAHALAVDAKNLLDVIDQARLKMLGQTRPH
Fibroblast growth factor 2 (Homo sapiens), sequence (P09038 whole entry, looked up): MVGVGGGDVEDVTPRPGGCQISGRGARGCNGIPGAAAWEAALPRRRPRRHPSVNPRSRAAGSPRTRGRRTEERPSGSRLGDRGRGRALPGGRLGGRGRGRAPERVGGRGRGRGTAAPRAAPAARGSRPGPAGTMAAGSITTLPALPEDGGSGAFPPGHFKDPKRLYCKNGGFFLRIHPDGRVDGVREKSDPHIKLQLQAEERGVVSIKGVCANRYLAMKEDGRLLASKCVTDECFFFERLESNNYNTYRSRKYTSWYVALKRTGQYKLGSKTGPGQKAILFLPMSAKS
Follistatin (Homo sapiens), sequence (P19883 whole entry, looked up): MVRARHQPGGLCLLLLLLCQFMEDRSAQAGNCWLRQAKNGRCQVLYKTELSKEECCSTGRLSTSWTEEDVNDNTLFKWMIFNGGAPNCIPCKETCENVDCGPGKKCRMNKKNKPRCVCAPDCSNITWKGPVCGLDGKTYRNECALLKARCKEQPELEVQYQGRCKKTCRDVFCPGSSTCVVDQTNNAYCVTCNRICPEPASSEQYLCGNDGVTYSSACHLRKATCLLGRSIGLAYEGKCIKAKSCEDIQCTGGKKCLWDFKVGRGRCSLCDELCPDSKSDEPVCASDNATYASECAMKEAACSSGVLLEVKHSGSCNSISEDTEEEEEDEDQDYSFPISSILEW
Concanavalin-A (Canavalia ensiformis), sequence (P02866 whole entry, looked up): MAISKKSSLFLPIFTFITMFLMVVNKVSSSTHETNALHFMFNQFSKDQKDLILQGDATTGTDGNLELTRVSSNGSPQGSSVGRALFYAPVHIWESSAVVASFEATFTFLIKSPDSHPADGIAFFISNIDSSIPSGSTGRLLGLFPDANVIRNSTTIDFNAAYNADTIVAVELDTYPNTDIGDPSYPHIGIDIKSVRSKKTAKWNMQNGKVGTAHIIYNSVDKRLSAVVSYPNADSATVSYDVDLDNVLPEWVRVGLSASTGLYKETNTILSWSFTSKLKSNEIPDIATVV

`CCOC(=O)C[C@H]1[C@H](OC(=O)c2ccc(C(=O)c3ccccc3)cc2)[C@@H](NC(=O)c2ccccc2)c2cc(OCCCO)ccc2N1C(=O)Cc1ccc(OC)cc1`: the composite z-score was 0.346 in the test with Albumin (Bos taurus); 0.0242 in test [2]; -0.0624 in test [3]; 0.0172 in test [4]; 0.445 in test [5]; -0.171 in test [6]. The composite z-score with Sam68 (KHDRBS1) is 0.226; in [7] it was 0.0542; in test [8], 0.163; in [9] it was -0.239; in [10], -0.158; in test [11], 0.0147. Also, the composite z-score in [12] is 0.204; in test [13], 0.0257; in test [14], -0.358; in the test on Lefty1 it was 0.545; in test [16], -0.0653. Moreover, the composite Z-score in test [1] was 0.713 (inactive). In addition, the z-score in [15] is 2.33; in [17] it was -0.863 (inactive).
For the compound `CN(C)CCCC[C@@H]1NC(=O)[C@@H]2C[C@H](C(=O)NCCCCCCN)[C@H](c3cccc(OCCO)c3)N2C1=O`, the composite z-score turned out to be 0.839 in the test with Albumin (Bos taurus); 1.07 in test [2]; 0.308 in [3]; 0.632 in test [4]; 3.25 in test [5]; 0.495 in test [6]. Further, the composite z-score in the test with Sam68 (KHDRBS1) was determined as 1.3; in test [7], 0.299; in [8], 1.13; in [9], 3.34; in [10] it was 1.2; in test [11], 1.48. The composite z-score in test [12] came to 0.936; in [13] it was 0.861; in [14], 0.357; in the test on Lefty1, 0.409; in test [16], 1.49. Also, in test [1], the composite Z-score was 0.938 (inactive). For the same compound, the results for the z-score in test [15] and in test [17] were -0.9 and 0.132 (inactive), respectively.
For the compound `CO[C@H]1O[C@H](CO)[C@@H](OC(=O)Nc2ccccc2)[C@H](OC(=O)Nc2ccccc2)[C@@H]1OC(=O)Nc1ccccc1`, the composite z-score is 0.809 in the test with Albumin (Bos taurus); 0.289 in [2]; -0.0847 in test [3]; 0.824 in test [4]; 1.29 in test [5]; 0.947 in test [6]. In addition, the composite z-score is 1.3 with Sam68 (KHDRBS1); 0.136 in test [7]; 1.12 in test [8]; 0.865 in [9]; 1.25 in [10]; 0.806 in [11]. Besides, the composite z-score was 1.01 in test [12]; 1.3 in [13]; 0.412 in test [14]; 0.464 in the test with Lefty1; 0.833 in test [16]. Also, in test [1], the composite Z-score is -0.0073 (inactive). In addition, the values for the z-score in [15] and in [17] were -0.115 and 0.713 (inactive), respectively.
As for `CCCC[C@@H]1C[C@H]1[C@@H](NC(=O)c1ccco1)c1ccc(-c2ccccc2)cc1`, the composite z-score in the test with Albumin (Bos taurus) was 0.0697; in test [2] it was 0.0155; in test [3], 0.0474; in test [4] it was 0.344; in test [5], -0.66; in test [6], -0.305. The composite z-score in the test on Sam68 (KHDRBS1) was 0.325; in test [7], -0.33; in test [8] it was 0.163; in test [9], 0.633; in [10] it was 0.665; in test [11], 0.218. The composite z-score in test [12] was -0.275; in test [13], 0.038; in [14] it was -0.199; in the test with Lefty1, -0.0072; in [16] it was 0.124. In addition, the composite Z-score in [1] is 0.572 (inactive). In addition, the z-score was -1.12 in test [15] and 1.01 (inactive) in test [17].
Regarding `[N-]=[N+]=NCc1ccccc1C[C@]1(C(=O)N2CCCCC2)N=C(c2ccc(OCCCO)cc2)O[C@H]1c1ccccc1N=[N+]=[N-]`, the composite z-score with Albumin (Bos taurus) is 0.836; in [2], 0.194; in test [3], 0.0097; in test [4], 0.593; in test [5], 2.45; in test [6], 0.799. For the same compound, the composite z-score in the test with Sam68 (KHDRBS1) was 1.33; in test [7], -0.518; in test [8] it was 1.1; in [9] it was 2.87; in [10], 1.23; in test [11] it was 1.71. Also, the composite z-score in test [12] was 0.984; in [13] it was 0.887; in [14], -0.0521; with Lefty1, -0.0342; in [16], 1. Besides, the composite Z-score in test [1] was -0.602 (inactive). Besides, the z-score in [15] is -0.756; in test [17] it was -9.69 (active).

The values are drawn from PubChem BioAssay.
